# Reference: PubChem BioAssay AID1745847 (National Center for Advancing Translational Sciences (NCATS), 2022)
# In all, about 2,100 compounds went through this assay and about 670 (32%) were called active. Another 50% or so got no clear call; they are omitted. Calls come from the whole dose curve; as a rule, active = well fitted inhibition curve with a large enough effect; inconclusive = small, poorly fitted or top-dose-only effect; inactive = no such curve, though single readings can be large or run the other way. The list shows a part of the results.
# Test: CMV-Luciferase Counterscreen for Inhibitors of ATXN expression; note: nearly all actives have a fitted effect of over 55% in size
# Details: HEK-293 CMV-luciferase reporter, luminescence, 24 h; series mostly up to 57.5 µM
# Text: PI: Daniel Scoles Ph.D. University of Utah School of Medicine, Salt Lake City, Utah MLPCN Grant: NS073009 Spinocerebellar ataxia type 2 (SCA2) is a multisystem neurodegenerative disease caused by a dominantly acting mutation leading to expansion of a polyQ domain in the ataxin-2 protein (ATXN2). SCA2 patients develop progressive ataxia and later lose function in other neuronal systems. Prominent parkinsonian signs develop in some patients. Like many neurodegenerative disorders, no symptomatic or disease-modifying treatments are known. The primary objective of the proposed research is to identify compounds inhibiting ATXN2 expression and to test them for efficacy in SCA2 mouse models. We have developed a cell-based assay paired with an in vivo mouse model using identical luciferase expression constructs. This approach takes advantage of an ATXN2-luciferase transgene, with the luciferase gene flanked by the upstream and downstream portions of the ATXN2 gene. Here we describe a 5-7 dose quantitative high thoroughput screen (qHTS) for compounds lowering ATXN2 expression. We screened the NIH Molecular Libraries Small Molecule Repository (MLSMR) and NCGC's mechanistically annotated (MIPE) and drug repurposing (NPC) collections of compounds for lowering expression of an ATXN2-luciferase reporter in HEK-293 cells. The assay is a multiplexed cell viability assay to ensure target reduction in the absence of cytotoxicity. Secondary qHTS assays included a CMV-luciferase reporter expressed in HEK-293 cells as well as a biochemical assay using recombinant luciferase to detect inhibitors of the reporter enzyme. Compounds that inhibit ATXN2 expression but is not cytotoxic were selected for confirmatory and secondary screens.
# PROTOCOL TABLE (as described by Inglese J, Shamu CE and Guy RK. 2007) SEQUENCE No. (e.g., 1, 2, 3, etc.); PARAMETER (e.g., Cells, Incubation, Reagent, etc.); VALUE; DESCRIPTION. 1; Cells; 4 uL; white, solid bottom, 1536-well Greiner assay plate. 2; Incubation; 2 hr; 37 degree C in 5% humidified CO2. 3; Compounds; 23 nL; Kalypsis pintool (Wako USA) equipped with a 1536-well pin head. 4; Incubation; 24 hr; 37 degree C in 5% humidfified CO2. 5; Reagent; 1 uL; Gly-Phe-7-Amino-4-trifluoromethylcoumarin. 6; Incubation; 30 min; 37 degree C in 5% humidfified CO2. 7; Detection; Fluorescence; Viewlux plate reader (PerkinElmer). 8; Reagent; 3 uL; SteadyGlo luciferase solution (Promega). 9; Incubation; 5 min; room temperature. 10; Detection; Luminescence; ViewLux plate reader (PerkinElmer). NOTES (numbers refer to Sequence numbers above) 1. HEK-293 cells expressing CMV-luciferase reporter (designated as SC cells) were suspended in phenol-red free DMEM and dispensed in assay plates using a Multidrop Combi dispenser (Thermo Fisher Scientific). 2. Assay plates were incubated. Evaporation was prevented by covering assay plates with metal lids containing holes to allow gas diffusion. 3. Compounds were added in a dose response manner with the final concentrations of 57, 11.4, 2.28, 0.46, 0.091, 0.018, 0.0037 uM. Vehicle-only plates, with DMSO being pin-transferred to columns 5-48, were inserted uniformly at the beginning and the end of each library to monitor and record any shifts in assay performance. 5. 125 uM Gly-Phe-7-Amino-4-trifluoromethylcoumarin (MP Biomedicals) working concentration was used at a final concentration of 25 uM. 7. To assess cell viability; the assay plates were read using the ViewLux high-throughput CCD imager (PerkinElmer), wherein single end-point fluorescence measurement was acquired (excitation 405/10; emission 540/25 nm). 8. Detection reagent SteadyGlo Luciferase (Promega) was added to the assay plate. 10. Luminescence is then measured on the ViewLux imager equipped with a clear emission filter using a 2 sec exposure. […]
# % is set by controls: 0 for no effect and ±100 for the full control effect; potency is the fitted concentration of half-maximal effect.
Compound,"activity change, negative = inhibition",Potency
O=C(COc1ccc(F)cc1)N/N=C/c1cccc2cccnc12,–,2.82 µM (active)
COCCCn1c(N)c(-c2nc3ccccc3n2C)c2nc3ccccc3nc21,–,17.8 µM (active)
C=CCn1c(COc2ccccc2)nnc1SCC(=O)N/N=C/c1cc(Cl)ccc1O,–,inactive
Cc1ccc2c(Cl)cc(Cl)c(O)c2n1,–,8.91 µM (active)
CC(C)CCn1c(N)c(S(=O)(=O)c2cccs2)c2nc3ccccc3nc21,–,3.16 µM (active)
CN1CCN(c2nc(-c3ccccn3)nc3ccccc23)CC1,–,inactive
CC(=O)Oc1ccc(C23c4ccccc4C2(OC(C)=O)c2cc(OC(C)=O)ccc23)cc1 (stereo not given),–,25.1 µM (active)
Cc1c(C(=O)N/N=C/c2c(O)ccc3ccccc23)nnn1-c1nonc1N,–,0.282 µM (active)
CN1C/C(=C/c2cccnc2)C(=O)/C(=C/c2cccnc2)C1,-8.05% [at 11.4 µM] (inactive),–
Oc1[nH]c2ccc(Br)cc2c1N=NC(=S)N1CCOCC1,43.7% [at 11.4 µM] (inactive),–
C[C@@H]1CN([C@H](C)CO)S(=O)(=O)c2ccc(-c3ccc(C#N)cc3)cc2O[C@H]1CN(C)C(=O)Nc1cc(F)ccc1F,–,12.6 µM (active)
CCN(CC)S(=O)(=O)c1cc(NC(=O)C2CCN(c3ncnc4sc(C)c(C)c34)CC2)ccc1Cl,–,inactive
Cn1c(/C=C/c2ccc(Cl)cc2)c([N+](=O)[O-])c(=O)n(C)c1=O,–,31.6 µM (active)
CC(C)C[C@H](N)c1cn([C@@H](CCCCN)C(=O)N2CCNCC2)nn1,-7.7% [at 11.4 µM] (inactive),–
COc1ccc(CC2C(=O)NC(C)C(=O)N(C)C3Cc4ccc(cc4)Oc4cc(ccc4O)CC(C(=O)NC(C)C(=O)NC(C)C(=O)N2C)N(C)C3=O)cc1 (stereo not given),–,0.891 µM (active)
Cc1cc(C)cc(C(=O)N(NC(=O)Nc2ccc(Cl)cc2)C(C)(C)C)c1,–,22.4 µM (active)
COc1ccc(S(=O)(=O)N(C)C)cc1NC(=O)C1CCN(c2ncnc3sc(C)c(C)c23)CC1,–,10 µM (active)
O=C(NC1C=CS(=O)(=O)C1)c1sc2ccccc2c1Cl (stereo not given),-11.1% [at 11.4 µM] (inactive),–
O=C(NN=Cc1ccccc1O)c1cccc([N+](=O)[O-])c1,–,3.98 µM (active)
CCCCN(C=O)c1c(CC)nc2ccc(C(=O)Nc3cc(-c4ccccc4)ccc3OC)cn12,–,22.4 µM (active)
COc1cccc(-c2cc3nc(-c4ccccc4)cc(N4CCN(C(=O)c5ccoc5)CC4)n3n2)c1,–,3.16 µM (active)
CCn1c(C)cc(C(=O)COC(=O)c2ccccc2[N+](=O)[O-])c1C,–,22.4 µM (active)
COc1ccc(-n2c(-c3ccc(Cl)cc3)c[n+]3c2CCCCC3)cc1,–,12.6 µM (active)

Compound,"activity change, negative = inhibition",Potency
N#Cc1ccc(/C=C\c2nccc3c2[nH]c2ccccc23)cc1,-24% [at 11.4 µM] (inactive),–
N#CC1=C(N)N2C(=C(C#N)C1c1cccc(Br)c1)Nc1ccccc12 (stereo not given),–,3.55 µM (active)
COc1ccc(C(=O)N/N=C/c2cc(Br)ccc2O)cc1OC,–,2.51 µM (active)
O=C(c1ccc(Cn2c(=S)[nH]c3ccccc3c2=O)cc1)N1CCN(c2ccccn2)CC1,–,3.16 µM (active)
CN(/N=C/c1cc(Br)cc(Br)c1O)c1cccc(C(F)(F)F)n1,–,11.2 µM (active)
O=S(=O)([N-]c1nc2ccccc2nc1-[n+]1ccc(Cc2ccccc2)cc1)c1ccc(Br)s1,–,14.1 µM (active)
COc1cccc2c1C(CO)N1C(C#N)C3CC(C(=O)O)C(C1C2)N3C (stereo not given),–,inactive
Cc1ccccc1S(=O)(=O)Cc1ccc(C(=O)N2CCN(c3cccc(C)c3C)CC2)o1,–,3.98 µM (active)
Cc1ccc(C)c(S(=O)(=O)N2CCN(Cc3ccc(O)c4ncccc34)CC2)c1,–,2.82 µM (active)
COc1cc(C(=O)Oc2cccc(Nc3ncnc4ccccc34)c2)cc(OC)c1OC,–,3.98 µM (active)
CCOc1ccc(-n2c(-c3ccccc3)c[n+]3c2CCCCC3)cc1,–,3.55 µM (active)
CN(C)CCNC(=O)c1cccc(-c2cnc3c(NC=O)cc(-c4cccs4)cn23)c1,–,inactive
O=C(Nc1ccccc1N1CCN(C(=O)c2ccccc2)CC1)c1ccc(Br)o1,–,28.2 µM (active)
Cc1ccc2nc(NC(=O)/C=C/c3ccc4c(c3)OCO4)sc2c1,–,inactive
CCCc1cc(=O)[nH]c(-n2[nH]c3c(c2=O)CCCC3)n1,–,12.6 µM (active)
COc1ccc(NC(=S)N(CCCN2CCOCC2)Cc2cn(C)c3ccccc23)cc1,–,inactive
CCC(=O)NC(c1ccco1)c1cc(Br)c2cccnc2c1O (stereo not given),–,8.91 µM (active)
Fc1ccc2[nH]c3c(N4CCSCC4)ncnc3c2c1,–,3.16 µM (active)
O=C(CN1CC(c2ccccc2)CC1=O)N/N=C/c1cc(Br)ccc1O (stereo not given),–,10 µM (active)
NS(=O)(=O)c1ccc(CCNc2ccn3nc(-c4cccc(C(F)(F)F)c4)cc3n2)cc1,–,31.6 µM (active)
NC(Cc1ccc(C(F)(F)F)cc1)c1csc(Nc2nccc(C(F)(F)F)n2)n1 (stereo not given),-10.1% [at 11.4 µM] (inactive),–
O=C(Nc1cccc(S(=O)(=O)C(F)F)c1)c1ccc(Cl)c(S(=O)(=O)N2CCOCC2)c1,–,15.8 µM (active)
